# From PubChem BioAssay (Tox21)
# A number with no mark means an inactive call. Results filed as inconclusive are left out. Entries that show only a call come without a potency. Calls of active or inactive are those of the source. Unless noted, calls come from the whole dose curve; as a rule, active = well fitted curve in the direction sought with a large enough effect in the repeat runs; inconclusive = weak or mixed curves; inactive = flat fitted curve, though single readings scatter.
# What was measured:
# [1] = qHTS assay to test for compound auto fluorescence at 535 nm (green) in HEK293 cells (AID 720680)
# [2] = qHTS assay to test for compound auto fluorescence at 460 nm (blue) in HEK293 cell free culture (AID 720681)
# Summary of the method: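 Test compounds were pinned into cell-free culture medium (DMEM with 10% FBS) and fluorescence was read directly at Ex/Em 405/460 nm. Signals were expressed as fluorescence equivalents of triamterene, with DMSO vehicle as control.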
# [3] = qHTS assay to test for compound auto fluorescence at 535 nm (green) in HEK293 cell free culture (AID 720682)
# Summary of the method: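 Fluorescein serves as the green reference fluorophore; each compound's intrinsic emission at 535 nm (excitation 485 nm) is reported as an equivalent amount of that dye, measured in serum-containing DMEM without cells.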
# [4] = qHTS assay to test for compound auto fluorescence at 590 nm (red) in HEK293 cell free culture (AID 720683)
# Summary of the method: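 Tox21 10K library compounds were pinned into cell-free DMEM with 10% FBS and fluorescence was read at excitation 540 nm. Activity is expressed as Rose Bengal sodium equivalency.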
# [5] = qHTS assay to test for compound auto fluorescence at 590 nm (red) in HepG2 cell free culture (AID 720684)
# Summary of the method: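 Readout: intrinsic compound fluorescence at 590 nm emission after 540 nm excitation, scaled to Rose Bengal sodium. Matrix was cell-free MEM with 10% FBS; DMSO vehicle wells served as control.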
# [6] = qHTS assay to test for compound auto fluorescence at 460 nm (blue) in HepG2 cell free culture (AID 720685)
# Summary of the method: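 Cell-free plates of MEM plus 10% FBS received 23 nL compound or DMSO vehicle; blue-channel (405/460 nm) intensity scored against triamterene as reference fluorophore.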
# [7] = qHTS assay to test for compound auto fluorescence at 535 nm (green) in HepG2 cell free culture (AID 720686)
# [8] = molecular target: Glucocorticoid receptor (Homo sapiens) (UniProt P04150); test: qHTS assay to identify small molecule agonists of the glucocorticoid receptor (GR) signaling pathway (AID 720691; active = well fitted activation curve with a large enough effect in the signal ratio in the repeat runs, not every such curve was filed as active; the % refers to the signal ratio)
# Sequence of Glucocorticoid receptor (Homo sapiens) (P04150 whole entry, looked up): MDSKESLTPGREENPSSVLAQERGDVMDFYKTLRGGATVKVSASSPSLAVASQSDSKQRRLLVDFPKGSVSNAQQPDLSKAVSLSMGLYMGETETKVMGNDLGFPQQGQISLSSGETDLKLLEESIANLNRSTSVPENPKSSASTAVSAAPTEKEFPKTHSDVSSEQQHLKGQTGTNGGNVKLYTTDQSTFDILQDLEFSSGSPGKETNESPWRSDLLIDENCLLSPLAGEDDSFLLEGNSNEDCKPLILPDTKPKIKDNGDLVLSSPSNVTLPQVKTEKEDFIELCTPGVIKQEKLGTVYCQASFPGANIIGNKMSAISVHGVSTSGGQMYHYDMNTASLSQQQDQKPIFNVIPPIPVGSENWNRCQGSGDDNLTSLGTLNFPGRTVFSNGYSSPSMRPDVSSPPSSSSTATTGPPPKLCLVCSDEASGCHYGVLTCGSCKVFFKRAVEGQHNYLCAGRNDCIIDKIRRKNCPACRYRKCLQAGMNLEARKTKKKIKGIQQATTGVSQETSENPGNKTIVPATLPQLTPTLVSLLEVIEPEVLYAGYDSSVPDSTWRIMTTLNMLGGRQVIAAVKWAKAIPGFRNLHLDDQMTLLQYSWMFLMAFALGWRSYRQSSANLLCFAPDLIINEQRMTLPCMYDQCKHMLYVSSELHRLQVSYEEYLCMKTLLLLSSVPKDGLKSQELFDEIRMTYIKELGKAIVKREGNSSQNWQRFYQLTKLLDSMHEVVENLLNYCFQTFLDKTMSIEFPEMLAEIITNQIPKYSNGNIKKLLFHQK
# Summary of the method: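 Measures GR pathway activation through a GRE-beta-lactamase reporter stably integrated in HeLa cells, with 18 h compound treatment at 37 C and fluorescence detection using a FRET substrate.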
# [9] = qHTS assay to test for compound auto fluorescence at 460 nm (blue) in HepG2 cells (AID 720687)
# Summary of the method: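 Cells (2,000/well in MEM with 10% FBS) attached overnight at 37 C, then were exposed to compound or DMSO for 1 hr at 37 C, 5% CO2. Fluorescence read at Ex/Em 405/460 nm, expressed as triamterene-equivalent signal.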
# [10] = molecular target: Glucocorticoid receptor (Homo sapiens) (UniProt P04150); test: qHTS assay to identify small molecule antagonists of the glucocorticoid receptor (GR) signaling pathway (AID 720692; active = well fitted inhibition curve with a large enough effect in the signal ratio in the repeat runs, not every such curve was filed as active; the % refers to the signal ratio; note: potency is the fitted concentration of half-maximal effect)
# Summary of the method: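 Tox21 10K library screened in concentration-response for blockade of dexamethasone (5 nM final)-induced GRE-bla reporter activity in HeLa cells; 18 h treatment, fluorescence read.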
Structure (SMILES),outcome [1],outcome [2],outcome [3],outcome [4],outcome [5],outcome [6],outcome [7],outcome [8],outcome [9],Potency [10]
O=S1OC[C@@H]2[C@H](CO1)[C@]1(Cl)C(Cl)=C(Cl)[C@@]2(Cl)C1(Cl)Cl (stereo not given in full),inactive,inactive,inactive,inactive,inactive,inactive,inactive,inactive,,
O=[N+]([O-])c1ccccc1CCl,inactive,inactive,inactive,inactive,inactive,inactive,inactive,inactive,inactive,inactive
C=CC(=O)OC(C)(C)C,inactive,inactive,inactive,inactive,inactive,inactive,inactive,inactive,inactive,inactive
Cc1ccccc1CCl,inactive,inactive,inactive,inactive,inactive,inactive,inactive,inactive,,
O=C(Nc1ccccc1)Nc1ccnc(Cl)c1,inactive,inactive,inactive,inactive,inactive,inactive,inactive,,inactive,54.9 µM (active)
CC(=O)C(C)(C)C,inactive,inactive,inactive,inactive,inactive,inactive,inactive,inactive,,
Clc1ccc(C2(Cn3cncn3)CC(Br)CO2)c(Cl)c1 (stereo not given),inactive,inactive,inactive,inactive,inactive,inactive,inactive,inactive,,
Nc1nc(N)nc(N)n1,inactive,inactive,inactive,inactive,inactive,inactive,inactive,inactive,,
O=C(O)CC(Cl)C(=O)O (stereo not given),inactive,inactive,inactive,inactive,inactive,inactive,inactive,inactive,,
O=C1CN=C(c2ccccc2)c2cc(Cl)ccc2N1CC1CC1,inactive,inactive,inactive,inactive,inactive,inactive,inactive,inactive,,
